The text below walks through data of PubChem BioAssay (Tox21).

Results filed as inconclusive are left out. Unmarked numbers belong to inactive results. Calls of active or inactive are those of the source. Calls follow the shape of the dose curve; as a rule, active = well fitted inhibition curve with a large enough effect in the signal ratio in the repeat runs; inconclusive = weak or mixed curves, or effect the other way; inactive = flat fitted curve, though single readings scatter; the % refers to the signal ratio.
% is scaled to controls: 0 for no effect and ±100 for the full control effect; potency is read from the fitted curve at half-maximal effect.

The nature of this test: qHTS assay for small molecule disruptors of the mitochondrial membrane potential (AID 720635). The settings on record: HepG2 mitochondrial membrane potential, Mito-MPS dye ratio; series mostly up to 83.2 µM; ratio activity, negative = MMP loss: at the top concentration. An excerpt: U.S. Tox21 Program National Center for Advancing Translational Sciences [NCATS] NIH Chemical Genomics Center [NCGC] U.S. Environmental Protection Agency [EPA] National Institutes of Environmental Health Sciences [NIEHS] National Toxicology Program [NTP] U.S. Food and Drug Administration [FDA] Tox21 Assay Overview: Mitochondrial membrane potential (MMP), one of the parameters for mitochondrial function, is generated by mitochondrial electron transport chain that creates an electrochemical gradient by a series of redox reactions. This gradient drives the synthesis of ATP, a crucial molecule for various cellular processes. Measuring MMP in living cells is commonly used to assess the effect of chemicals on mitochondrial function. […] The dye accumulates in the mitochondria of healthy cells as aggregates, with red fluorescence. The mitochondrial potential collapses and the dye can no longer accumulate in the mitochondria and remains in the cytoplasm in monomers, with green fluorescence.
Tox21 Assay Protocol Summary: 2,000 HepG2 cells in 5 uL/well were dispensed into black, clear-bottom 1536-well plates using a Multidrop Combi (Thermo Scientific) dispenser. The assay plates were incubated overnight at 37C to allow cells to attach to the wells, followed by the transfer of 23 nL compound or DMSO vehicle by a pin tool (Kalypsys). The plates were incubated for 1 hr at 37C and 5% CO2, followed by the addition of 5 uL of 2X Mito-MPS dye (BD Biosciences) into each well using Flying Reagent Dispenser (Aurora Discovery) and then following 30 min incubation at 37C. Fluorescence intensity (490nm excitation and 535nm emission for monomers; and 540nm excitation and 590nm emissions for aggregates) was measured using an Envision plate reader.
Background: qHTS replaces the single test concentration by a dilution series.
Turning to `CN1C(=O)CC[C@H]1c1cccnc1`, the Potency result was “inactive”. Still for that read-out and setting: next, `CCCCCCCCCCCC(=O)OC`: “inactive”. Take `Cc1ccc2ncccc2c1`: the “ratio activity, negative = MMP loss” value is -11.2%. Same read-out and setting: the figure for `CC(C)CC(C)O` (stereo not given) is 27.2%; for `N[C@H](Cc1c[nH]c2ccccc12)C(=O)O` it is -9.2%. Same read-out and setting: next, `CC(=O)CC(C)(C)O`: 3.09%. Turning to `C=CC(=O)OCCC(=O)O`, the Potency result is “inactive”. For the compound `COc1ccc([N+](=O)[O-])cc1N`, the Potency was 48.8 µM (active). The same measure, in the same setting: the entry for `CC(=O)c1ccc(O)cc1` is “inactive”. Turning to `CCCCCCCCCCO`, the “ratio activity, negative = MMP loss” value is 30.9%. With `Clc1ccccn1`, the Potency entry was “inactive”. On to `CC(=O)CCC=C(C)C`, for which the “ratio activity, negative = MMP loss” value was 8.7% [at 95.3 µM]. Regarding `CCOCCOCCOCCO`, the “ratio activity, negative = MMP loss” value was -6.97% [at 95.3 µM]. For `CC(C)CC(=O)CC(C)CC(C)C` (stereo not given), the Potency entry is “inactive”. Consider `COC(=O)c1cccnc1`, for which the “ratio activity, negative = MMP loss” value was 12%. `c1ccc(Oc2ccccc2)cc1`: the Potency entry is “inactive”. Take `CCO[Si](CCC#N)(OCC)OCC`: the Potency result is “inactive”.

`O=c1[nH]cnc2[nH]ncc12`: the “ratio activity, negative = MMP loss” value was -14.6% [at 95.3 µM].

With `O=S(=O)(O)c1ccccc1`, the “ratio activity, negative = MMP loss” value is 4.03%. Consider `Cc1ccc(C(C)C)c(O)c1`, for which the Potency was 24.3 µM (active).

As to `Cc1ccc([N+](=O)[O-])cc1S(=O)(=O)O`, the Potency result is “inactive”.

Regarding `C=CC[N+](C)(C)CC=C`, the Potency entry is “inactive”.

Regarding `CCCCCCCCCCCCCCCCO`, the “ratio activity, negative = MMP loss” value is -15.7%.

With `Nc1ccc(Cl)c(N)c1`, the Potency was 68.8 µM (active).

Consider `CC(CCO)CC(C)(C)C` (stereo not given), for which the Potency entry was “inactive”. With `CC(=O)OCc1ccco1`, the “ratio activity, negative = MMP loss” value is -10.6%. Same read-out and setting: the figure for `CCNc1cccc(C)c1` is 10.3%; for `CNC(=S)N(C)C` it is 5.7% [at 95.3 µM]. Regarding `CCOCC(=O)O`, the Potency entry is “inactive”. Still for that read-out and setting: next, `O=C1C(c2[nH]c3ccccc3c2O)=Nc2ccccc21`: 4.22 µM (active); `O=[N+]([O-])c1ccc2nc[nH]c2c1`: 27.3 µM (active); `NCCCCCCN`: “inactive”. `CC1(C)CC(N)CC(C)(CN)C1` (stereo not given): the “ratio activity, negative = MMP loss” value is -25.1%. On the same count and under the same terms, next, `CC(O)CC(C)(C)O` (stereo not given): 13.9% [at 95.3 µM]. On to `CN(C)c1ccc(O)c2c1C[C@H]1C[C@H]3[C@H](N(C)C)C(=O)C(C(N)=O)=C(O)[C@@]3(O)C(=O)C1=C2O`, for which the Potency entry was “inactive”. Same read-out and setting: the entry for `C[Si]1(C)O[Si](C)(C)O[Si](C)(C)O[Si](C)(C)O1` is “inactive”. On to `CSc1ccc(Cl)cc1`, for which the “ratio activity, negative = MMP loss” value is 8.33%. For the compound `OCc1cccc(Oc2ccccc2)c1`, the Potency was 54.5 µM (active). Turning to `COc1ccc(N)c(C)c1`, the Potency entry was “inactive”. For the compound `CCCCC(C=O)CC` (stereo not given), the “ratio activity, negative = MMP loss” value was 15.2% [at 95.3 µM].
